Data published in the supplement of paper PMC10849652.
About 7,900 targets were measured; listed, in parts, are those with a hit and a random draw of the rest. About 0.6% of all pairs of compound and target were hits. Values without a mark were called inactive.

Legend:
Test in all cases: log2 fold change, soluble protein after heating vs DMSO (PISA); higher = thermal stabilisation; K562 cells, 10 uM, 30 min; active = over 0.2 and 3.5 SD of the protein, either way, in both replicates (recomputed)
[1] = compound: COC1=CC=C(C=C1)CN2C=CC3=C2C=C(C=C3)C(=O)NO
Outline: (§1)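 Values are thermal stability changes relative to control samples and are taken from duplicates. They are stated as log2 fold changes. Before quantification by TMTpro 16plex LC-MS/MS with equalised channel sums, K562 cells at 2×10^6 cells/mL were treated with 10 μM compound for 30 min, heated in aliquots for 3 min across 48°C-58°C, pooled, extracted in PBS with 0.5% NP-40 at 4°C, and centrifuged at 21,000xg for 90 min to give the soluble supernatant.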

filanesib = compound: CON(C)C(=O)N1N=C(c2cc(F)ccc2F)S[C@@]1(CCCN)c1ccccc1 [filanesib]
Outline: as §1

zotarolimus = compound: CO[C@H]1C[C@@H]2CC[C@@H](C)[C@@](O)(O2)C(=O)C(=O)N2CCCC[C@H]2C(=O)O[C@H]([C@H](C)C[C@@H]2CC[C@H](n3cnnn3)[C@H](OC)C2)CC(=O)[C@H](C)/C=C(\C)[C@@H](O)[C@@H](OC)C(=O)[C@H](C)C[C@H](C)/C=C/C=C/C=C/1C [zotarolimus]
Outline: as §1

idasanutlin = compound: COc1cc(C(=O)O)ccc1NC(=O)[C@@H]1N[C@@H](CC(C)(C)C)[C@](C#N)(c2ccc(Cl)cc2F)[C@H]1c1cccc(Cl)c1F [idasanutlin]
Outline: as §1

alisertib = compound: COc1cc(Nc2ncc3c(n2)-c2ccc(Cl)cc2C(c2c(F)cccc2OC)=NC3)ccc1C(=O)O [alisertib]
Outline: as §1

[2] = compound: COc1cc2nc(-c3cc(F)ccc3O)nc(N[C@@H]3CNC[C@H]3C(C)(C)O)c2cc1OC
Outline: as §1

gefitinib = compound: COc1cc2ncnc(Nc3ccc(F)c(Cl)c3)c2cc1OCCCN1CCOCC1 [gefitinib]
Outline: as §1

[3] = compound: COc1cccc2cc(-c3nc([C@H]4CC[C@H](C(=O)O)CC4)n4ncnc(N)c34)[nH]c12
Outline: as §1

lapatinib = compound: CS(=O)(=O)CCNCc1ccc(-c2ccc3ncnc(Nc4ccc(OCc5cccc(F)c5)c(Cl)c4)c3c2)o1 [lapatinib]
Outline: as §1

[4] = compound: CS(=O)(=O)c1ccc(-c2cnc(N)c(C(=O)Nc3ccccc3)n2)cc1
Outline: as §1

crizotinib = compound: C[C@@H](Oc1cc(-c2cnn(C3CCNCC3)c2)cnc1N)c1c(Cl)ccc(F)c1Cl [crizotinib]
Outline: as §1

[5] = compound: C[C@@H]1COCCN1C2=NC(=NC(=C2)C3(CC3)S(=O)(=O)C)C4=C5C=CNC5=CC=C4
Outline: as §1

[6] = compound: C[C@H](C1=CC=C(C=C1)C(=O)NC2=C3C=CNC3=NC=C2)N
Outline: as §1

duvelisib = compound: C[C@H](Nc1ncnc2nc[nH]c12)c1cc2cccc(Cl)c2c(=O)n1-c1ccccc1 [duvelisib]
Outline: as §1

tozasertib = compound: Cc1cc(Nc2cc(N3CCN(C)CC3)nc(Sc3ccc(NC(=O)C4CC4)cc3)n2)n[nH]1 [tozasertib]
Outline: as §1

[7] = compound: Cc1cc(SCc2sc(-c3ccc(C(F)(F)F)cc3)nc2C)ccc1OCC(=O)O
Outline: as §1

doramapimod = compound: Cc1ccc(-n2nc(C(C)(C)C)cc2NC(=O)Nc2ccc(OCCN3CCOCC3)c3ccccc23)cc1 [doramapimod]
Outline: as §1

ispinesib = compound: Cc1ccc(C(=O)N(CCCN)[C@@H](c2nc3cc(Cl)ccc3c(=O)n2Cc2ccccc2)C(C)C)cc1 [ispinesib]
Outline: as §1

pictilisib = compound: CS(=O)(=O)N1CCN(Cc2cc3nc(-c4cccc5[nH]ncc45)nc(N4CCOCC4)c3s2)CC1 [pictilisib]
Outline: as §1

gandotinib = compound: Cc1cc(Nc2cc(CN3CCOCC3)c3nc(C)c(Cc4ccc(Cl)cc4F)n3n2)n[nH]1 [gandotinib]
Outline: as §1

Chain of UniProt Q16513 (Q16513 whole entry, looked up): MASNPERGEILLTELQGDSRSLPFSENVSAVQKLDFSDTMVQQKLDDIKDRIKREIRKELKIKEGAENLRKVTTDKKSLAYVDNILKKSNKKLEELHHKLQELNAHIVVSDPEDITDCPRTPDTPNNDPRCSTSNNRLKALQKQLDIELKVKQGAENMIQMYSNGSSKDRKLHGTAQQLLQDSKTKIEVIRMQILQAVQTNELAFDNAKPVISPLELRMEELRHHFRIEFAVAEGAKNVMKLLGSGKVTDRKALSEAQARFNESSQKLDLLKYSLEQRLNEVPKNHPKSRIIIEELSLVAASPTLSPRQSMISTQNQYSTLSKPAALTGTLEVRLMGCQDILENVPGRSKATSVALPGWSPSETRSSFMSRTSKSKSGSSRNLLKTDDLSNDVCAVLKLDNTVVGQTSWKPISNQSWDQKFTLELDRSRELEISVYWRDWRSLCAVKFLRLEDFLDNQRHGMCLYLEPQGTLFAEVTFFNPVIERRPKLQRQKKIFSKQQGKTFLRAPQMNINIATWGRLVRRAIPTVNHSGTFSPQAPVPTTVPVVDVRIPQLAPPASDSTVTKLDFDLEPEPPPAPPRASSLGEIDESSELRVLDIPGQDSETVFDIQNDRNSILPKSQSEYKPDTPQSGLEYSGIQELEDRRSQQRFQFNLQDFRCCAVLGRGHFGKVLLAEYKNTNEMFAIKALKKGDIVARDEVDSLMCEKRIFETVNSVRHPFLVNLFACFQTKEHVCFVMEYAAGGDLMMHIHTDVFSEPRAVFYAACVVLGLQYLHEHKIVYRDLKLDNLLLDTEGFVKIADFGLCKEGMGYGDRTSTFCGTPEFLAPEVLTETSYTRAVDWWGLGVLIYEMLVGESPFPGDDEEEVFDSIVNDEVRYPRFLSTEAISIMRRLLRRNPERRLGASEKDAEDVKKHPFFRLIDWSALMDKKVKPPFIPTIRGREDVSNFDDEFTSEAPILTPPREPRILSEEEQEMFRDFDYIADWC
Chain of UniProt O75340 (O75340 whole entry, looked up): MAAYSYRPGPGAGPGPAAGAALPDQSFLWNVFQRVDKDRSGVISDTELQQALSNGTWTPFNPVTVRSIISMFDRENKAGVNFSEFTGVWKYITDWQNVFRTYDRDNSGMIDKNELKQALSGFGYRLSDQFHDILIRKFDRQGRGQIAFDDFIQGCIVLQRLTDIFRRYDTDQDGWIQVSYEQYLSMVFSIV
Chain of UniProt P28065 (P28065 whole entry, looked up): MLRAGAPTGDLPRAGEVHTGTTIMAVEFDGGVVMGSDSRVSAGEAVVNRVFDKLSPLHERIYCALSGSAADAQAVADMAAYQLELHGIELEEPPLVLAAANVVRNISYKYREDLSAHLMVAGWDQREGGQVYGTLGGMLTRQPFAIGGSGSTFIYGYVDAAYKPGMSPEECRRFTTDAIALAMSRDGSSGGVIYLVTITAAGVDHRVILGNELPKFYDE
Chain of UniProt P49585 (P49585 whole entry, looked up): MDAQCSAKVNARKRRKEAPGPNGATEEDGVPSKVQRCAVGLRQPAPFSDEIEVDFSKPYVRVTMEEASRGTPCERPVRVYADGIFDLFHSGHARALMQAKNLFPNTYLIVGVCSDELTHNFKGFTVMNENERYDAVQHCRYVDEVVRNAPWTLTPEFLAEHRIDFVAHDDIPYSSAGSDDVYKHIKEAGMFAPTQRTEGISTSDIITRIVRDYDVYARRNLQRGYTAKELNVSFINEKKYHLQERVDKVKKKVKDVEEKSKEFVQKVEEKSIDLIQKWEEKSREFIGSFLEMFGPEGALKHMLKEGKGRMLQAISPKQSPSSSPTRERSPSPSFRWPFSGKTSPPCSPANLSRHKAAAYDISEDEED
Chain of UniProt Q15111 (Q15111 whole entry, looked up): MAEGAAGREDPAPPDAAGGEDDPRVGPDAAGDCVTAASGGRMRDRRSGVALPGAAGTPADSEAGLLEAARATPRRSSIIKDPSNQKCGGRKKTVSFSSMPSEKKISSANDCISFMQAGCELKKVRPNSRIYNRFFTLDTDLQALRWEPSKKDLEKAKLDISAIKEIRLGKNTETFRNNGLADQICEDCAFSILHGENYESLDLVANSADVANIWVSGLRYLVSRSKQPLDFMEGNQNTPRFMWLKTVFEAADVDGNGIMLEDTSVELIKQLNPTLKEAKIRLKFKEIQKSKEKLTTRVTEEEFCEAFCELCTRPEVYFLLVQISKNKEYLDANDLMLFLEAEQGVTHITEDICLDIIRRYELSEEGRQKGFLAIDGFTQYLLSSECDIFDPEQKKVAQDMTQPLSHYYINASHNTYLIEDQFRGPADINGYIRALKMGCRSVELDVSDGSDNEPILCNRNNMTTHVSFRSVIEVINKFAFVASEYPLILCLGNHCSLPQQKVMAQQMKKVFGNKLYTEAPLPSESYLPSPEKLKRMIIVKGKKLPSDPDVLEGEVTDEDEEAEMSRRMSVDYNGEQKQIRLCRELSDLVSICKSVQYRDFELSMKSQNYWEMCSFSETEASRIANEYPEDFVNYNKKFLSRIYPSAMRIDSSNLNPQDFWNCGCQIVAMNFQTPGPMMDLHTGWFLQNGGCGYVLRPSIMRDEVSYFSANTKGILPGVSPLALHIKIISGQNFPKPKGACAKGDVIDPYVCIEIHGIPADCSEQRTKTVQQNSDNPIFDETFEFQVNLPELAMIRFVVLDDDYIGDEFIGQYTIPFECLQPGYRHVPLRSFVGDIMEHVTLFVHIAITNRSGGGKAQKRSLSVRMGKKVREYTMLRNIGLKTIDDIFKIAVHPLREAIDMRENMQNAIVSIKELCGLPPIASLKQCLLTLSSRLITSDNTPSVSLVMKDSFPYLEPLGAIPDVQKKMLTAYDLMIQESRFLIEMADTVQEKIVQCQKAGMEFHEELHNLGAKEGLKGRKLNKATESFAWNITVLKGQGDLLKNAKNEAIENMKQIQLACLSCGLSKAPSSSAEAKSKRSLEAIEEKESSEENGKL
Chain of UniProt P46020 (P46020 whole entry, looked up): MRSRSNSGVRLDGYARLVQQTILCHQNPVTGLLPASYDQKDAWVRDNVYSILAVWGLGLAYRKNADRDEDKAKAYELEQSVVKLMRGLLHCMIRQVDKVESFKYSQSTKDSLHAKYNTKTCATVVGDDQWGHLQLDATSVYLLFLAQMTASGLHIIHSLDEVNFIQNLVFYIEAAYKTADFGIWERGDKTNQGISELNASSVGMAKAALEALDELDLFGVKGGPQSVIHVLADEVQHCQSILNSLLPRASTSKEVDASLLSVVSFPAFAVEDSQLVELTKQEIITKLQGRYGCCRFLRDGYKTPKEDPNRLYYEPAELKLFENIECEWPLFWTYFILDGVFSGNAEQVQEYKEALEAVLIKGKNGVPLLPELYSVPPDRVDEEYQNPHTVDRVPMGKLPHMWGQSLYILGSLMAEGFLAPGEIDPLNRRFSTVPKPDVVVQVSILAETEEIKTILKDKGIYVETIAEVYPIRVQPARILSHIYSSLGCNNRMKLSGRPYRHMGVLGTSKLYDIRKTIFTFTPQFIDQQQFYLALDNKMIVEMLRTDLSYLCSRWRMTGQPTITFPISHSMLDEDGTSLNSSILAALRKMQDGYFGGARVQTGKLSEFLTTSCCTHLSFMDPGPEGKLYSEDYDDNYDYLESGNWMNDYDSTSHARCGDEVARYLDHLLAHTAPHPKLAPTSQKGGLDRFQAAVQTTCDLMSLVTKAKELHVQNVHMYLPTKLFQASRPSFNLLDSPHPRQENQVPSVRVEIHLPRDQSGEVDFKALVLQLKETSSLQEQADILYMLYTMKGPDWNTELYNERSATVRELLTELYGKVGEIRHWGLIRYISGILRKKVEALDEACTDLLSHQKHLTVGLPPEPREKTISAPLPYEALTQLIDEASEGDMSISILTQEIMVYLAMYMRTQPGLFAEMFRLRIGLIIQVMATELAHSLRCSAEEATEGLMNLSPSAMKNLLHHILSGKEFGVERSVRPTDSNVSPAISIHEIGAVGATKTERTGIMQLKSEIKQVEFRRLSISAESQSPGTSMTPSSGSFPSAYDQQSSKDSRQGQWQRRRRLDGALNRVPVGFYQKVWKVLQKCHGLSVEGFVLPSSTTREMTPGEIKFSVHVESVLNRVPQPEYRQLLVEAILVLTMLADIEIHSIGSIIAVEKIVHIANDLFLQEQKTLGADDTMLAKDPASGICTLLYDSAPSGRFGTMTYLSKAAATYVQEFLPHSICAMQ
Chain of UniProt Q12974 (Q12974 whole entry, looked up): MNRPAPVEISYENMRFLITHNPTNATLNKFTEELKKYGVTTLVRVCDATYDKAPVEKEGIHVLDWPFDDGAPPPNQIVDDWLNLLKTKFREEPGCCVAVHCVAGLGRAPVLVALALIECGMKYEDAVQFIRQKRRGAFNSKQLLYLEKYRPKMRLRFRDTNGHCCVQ
Chain of UniProt Q9H307 (Q9H307 whole entry, looked up): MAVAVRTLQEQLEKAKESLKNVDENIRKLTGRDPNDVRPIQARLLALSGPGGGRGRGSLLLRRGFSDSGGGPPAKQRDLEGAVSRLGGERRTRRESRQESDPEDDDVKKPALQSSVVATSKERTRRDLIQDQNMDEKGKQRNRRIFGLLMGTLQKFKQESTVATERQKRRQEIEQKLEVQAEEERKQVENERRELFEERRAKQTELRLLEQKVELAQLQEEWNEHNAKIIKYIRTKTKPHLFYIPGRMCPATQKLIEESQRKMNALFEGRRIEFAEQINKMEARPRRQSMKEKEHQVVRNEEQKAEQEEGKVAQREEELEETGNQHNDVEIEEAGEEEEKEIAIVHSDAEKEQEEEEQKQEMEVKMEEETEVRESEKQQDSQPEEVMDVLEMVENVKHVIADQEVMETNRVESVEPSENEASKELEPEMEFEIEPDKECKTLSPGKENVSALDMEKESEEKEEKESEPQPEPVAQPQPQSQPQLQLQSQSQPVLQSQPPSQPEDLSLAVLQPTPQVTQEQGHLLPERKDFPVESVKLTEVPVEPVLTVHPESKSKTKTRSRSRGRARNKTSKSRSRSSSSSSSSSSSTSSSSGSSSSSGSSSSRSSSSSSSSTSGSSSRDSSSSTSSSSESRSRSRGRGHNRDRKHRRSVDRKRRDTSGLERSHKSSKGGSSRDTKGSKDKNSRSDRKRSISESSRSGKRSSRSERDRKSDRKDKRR

Target	log2 fold change [1]	log2 fold change (filanesib)	log2 fold change (zotarolimus)	log2 fold change (idasanutlin)	log2 fold change (alisertib)	log2 fold change [2]	log2 fold change (gefitinib)	log2 fold change [3]	log2 fold change (lapatinib)	log2 fold change [4]	log2 fold change (crizotinib)	log2 fold change [5]	log2 fold change [6]	log2 fold change (duvelisib)	log2 fold change (tozasertib)	log2 fold change [7]	log2 fold change (doramapimod)	log2 fold change (ispinesib)	log2 fold change (pictilisib)	log2 fold change (gandotinib)
PTP4A2 (UniProt Q12974)	0.078	-0.062	-0.022	-0.079	-0.055	0.033	-0.007	-0.11	-0.078	-0.001	0.047	0.026	-0.01	-0.057	0.017	0.05	-0.047	0.154		
POMK (UniProt Q9H5K3)	-0.025	-0.019	-0.101	-0.017	0.077	-0.037	-0.02	0.04	0.067	-0.013	-0.044	-0.034	0.086	0.062	0.024	0.092	0.108	-0.203	0.077	0.027
PDCD6 (UniProt O75340)	-0.06	-0.124	-0.03	-0.106	0.092	0.047	-0.021	0.013	-0.035	0.029	-0.047	0.051	-0.021	0.03	0.05	0.038	0.002	-0.045	0.038	-0.056
PKN2 (UniProt Q16513)	0.001	-0.085	0.01	-0.016		-0.069	0.004	0.034	-0.013	0.025	-0.191	0.067	-0.057	0.027		0.133	0.035	-0.028	0	-0.058
PLCB3 (UniProt Q01970)	-0.004	-0.118	0.007	-0.044	-0.05	-0.008	-0.003	0.013	-0.028	0	-0.07	0.014	0.013	0.019	0.041	0.034	0.014	-0.078	0.055	0.031
QRICH1 (UniProt Q2TAL8)	0.015	0.004	-0.022	-0.072	0.071	0.08	0.137	0.032	0.011	-0.01	-0.2	0.07	0.016	0.143	0.171	0.014	-0.077	0.006		
PLCL1 (UniProt Q15111)	0.048	-0.036	0.09	0.062	-0.107		0.118	0.229		0.112	-0.03	0.074	-0.263		-0.015		-0.08	-0.162	-0.073	-0.14
PDE6D (UniProt O43924)	-0.036	0.101	-0.179	-0.092	-0.031		0.076	0.002		-0.165	0.001	0.079	-0.148	0.109	-0.076	-0.098	0.084		0.078	-0.202
PSMC2 (UniProt P35998)	-0.076	0.049	-0.03	0.033	-0.05	-0.034	-0.051	-0.05	0.059	0.011	0.003	-0.087	0.079	-0.061	0.031	0.014	0.005	0.016	-0.067	0.027
PNN (UniProt Q9H307)	-0.004	0.083	-0.047	0.125	-0.017	-0.14	0.031	0.056	-0.037	-0.043	-0.154	0.022	-0.05	0.034		-0.003	-0.032	-0.08	-0.015	0.012
PATL1 (UniProt Q86TB9)	-0.015	-0.009	0.076	0.049	-0.035	-0.135		0.069	0.05	-0.014	-0.201	-0.037	0.122	-0.002	-0.014	0.039	0.12	-0.339 (active)	-0.115	-0.139
POM121 (UniProt Q96HA1)	-0.03	0.055	-0.018	0.146		-0.027	-0.002		-0.01	0.024	-0.139	-0.016	0.084	-0.022	0.014	0.008	0.134	-0.307 (active)	0.003	-0.043
PCYT1A (UniProt P49585)	0.006	-0.005	0.035	-0.015	0.025	-0.05	-0.012	-0.037	0.018	-0.031	-0.032	0.092	-0.097	0.081	0.072	0.094	-0.008	0.003	0.03	-0.148
PSMB9 (UniProt P28065)	0.25	0.189	-0.08	-0.028		0.246			-0.064	0.259	0	0.075	0.066				0.084		-0.006	0.126
POLR2M (UniProt Q6EEV4)	-0.046	0.076	0.034	0.046	-0.144	-0.063	0.076	-0.033	-0.084	-0.03	-0.021	0.16	-0.078	-0.024	-0.039	-0.061	-0.04			
PI4K2B (UniProt Q8TCG2)	-0.035	-0.059	-0.014	-0.034	-0.059		0.4	-0.054		0.06	-0.184		0.118	0.132	-0.168	-0.016	0.01	-0.355 (active)	0.051	-0.045
PSMD1 (UniProt Q99460)	0.009	-0.002	0.011	-0.005	-0.126	-0.077	-0.046	-0.056	0.069	-0.009	-0.002	-0.075	0.047	-0.081	0.054	0.017	0.036	0.048	-0.052	0
PRIM1 (UniProt P49642)	0.04	0.001	0.073	-0.06	0.052	-0.012	0.011	-0.053	0.007	0.051	-0.066	0.039	0.086	-0.011	0.001	0.102	0.007	-0.082	0.021	-0.131
PFDN1 (UniProt O60925)	-0.048	-0.007	0.091	-0.024	-0.042	-0.125	-0.002	0.026	-0.047	0.018	0.069	0.264	-0.115	0.175	0.072	0.081	0.018	0.277	0.014	0.029
PHKA1 (UniProt P46020)	0.046	0.076	-0.024	-0.518 (active)	-0.223	0.265	-0.017	0.034	-0.109	-0.036	-0.05	-0.048	0.189	-0.074	0.279	0.075	0.037	-0.07	0.049	-0.015
